# Compounds with a hit are over-represented: about 7.4% of the library has one in this group of screens.
# FLuc modulator = inhibits or activates purified firefly luciferase, miR-21 counter-screen; P08659; AID 588342; 360,000 tested, 6.9% active; purified FLuc, Km substrates, luminescence inhibition; Potency, µM (highest dose often 57.5 µM), for the others: at the top dose activity change, negative = inhibition, most hits filed as inhibitors;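 further: plate controls were vehicle for no effect and reference inhibitor for full effect; nearly all actives have a fitted effect of over 55% in size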
# Target sequence (P08659 whole entry, looked up): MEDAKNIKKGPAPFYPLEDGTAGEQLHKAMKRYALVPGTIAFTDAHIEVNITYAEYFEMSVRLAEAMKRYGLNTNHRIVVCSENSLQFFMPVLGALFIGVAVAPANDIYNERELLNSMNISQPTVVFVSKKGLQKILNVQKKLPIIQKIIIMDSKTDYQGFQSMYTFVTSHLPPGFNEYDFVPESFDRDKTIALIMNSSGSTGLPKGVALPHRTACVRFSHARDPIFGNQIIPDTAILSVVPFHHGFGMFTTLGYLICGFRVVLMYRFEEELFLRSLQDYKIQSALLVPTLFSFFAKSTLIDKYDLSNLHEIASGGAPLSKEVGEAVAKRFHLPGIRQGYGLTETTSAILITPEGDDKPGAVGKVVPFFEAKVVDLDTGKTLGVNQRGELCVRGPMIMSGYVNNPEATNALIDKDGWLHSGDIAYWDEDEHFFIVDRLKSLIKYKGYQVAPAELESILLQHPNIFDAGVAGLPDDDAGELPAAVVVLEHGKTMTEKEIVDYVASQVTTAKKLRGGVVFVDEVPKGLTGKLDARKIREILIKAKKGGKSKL
#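 Purified P. pyralis luciferase (10nM final) with 10uM D-luciferin and 10uM ATP (Km levels) in 50mM Tris acetate pH 7.5, 10mM Mg acetate, 0.01% Tween-20, 0.05% BSA; qHTS 6-point titration, ~60 µM downward; luminescence read.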
# ELG1 genotoxic = induces genotoxicity in HEK293T cells with luciferase-tagged ELG1; HEK293T ELG1-luciferase reporter, luminescence, 16 h; Potency, µM (titrated, usually from 46 µM), inactives show at the highest dose activity change, positive = activation, most hits filed as activators; 330,000 tested, 1.3% active; AID 504466; further: % of control where 0% means no effect; nearly all actives have a fitted effect of over 60% in size
#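 Screening used a luciferase reporter fused to human ELG1 in HEK293T cells. Luminescence was read on a CCD plate imager after 16 hr exposure and 30 min ONE-Glo incubation.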
# p53 reactivator = mutant p53 re-activation in reporter cells; H1299 p53-A138V BP100-luciferase reporter, luminescence, 24 h; Potency, µM (doses to about 92.2 µM), without a hit: top-dose activity change, positive = activation, most hits filed as activators; 320,000 tested, 0.063% active; further: % of control where 0% means no effect; nearly all actives have a fitted effect of over 45% in size
#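 H1299 (p53-null), stable ts p53-A138V + BP100-Luc; 1000 cells/well, Opti-MEM/10% FBS; cpd 4 pt, 1:5; 24 h, 37 deg C, 5% CO2; detection reagent 10 min RT; luminescence.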
# SMN2 splice enh = enhancers of SMN2 splice variant expression; 210,000 tested, 2.8% active; Potency, µM (titrated, usually from 46.1 µM), without a hit: at the highest dose activity change, positive = activation, usual class: activators; AID 1458; HEK293 SMN2-luciferase splicing reporter, luminescence, 30-36 h; further: % of control where 0% means no effect; nearly all actives have a fitted effect of over 55% in size
#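 HEK293 cells carry an SMN2 […]–luciferase reporter in which exon 7 inclusion puts luciferase in frame. Cells were plated 10-12 h before compound addition, then incubated 30-36 h at 37C. ONE-Glo luminescence was read; sodium butyrate at 4.5 mM final served as control.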
# NPC1 promoter act = activates the NPC1 promoter. Potency, µM (series often up to 9.22 µM), for the others: at the top dose activation, usual class: activators. 320,000 tested, 2.4% active. AID 485313. Huh7 NPC1 promoter luciferase reporter, 24 h; further: % of control where 0% means no effect; nearly all actives have a fitted effect of over 60% in size
#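 NPC1 promoter–luciferase Huh7 cells; 24 h compound; luminescence.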
# Rab9 promoter act = Rab9 promoter activation; Huh7 Rab9 promoter-luciferase reporter, luminescence, 24 h; Potency, µM (series often up to 9.22 µM), without a hit: top-dose activation, negative = inhibition, actives largely listed as activators; 320,000 tested, 2.8% active; AID 485297; further: % of control where 0% means no effect; nearly all actives have a fitted effect of over 60% in size
#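 Promoter activation is measured as luciferase luminescence in Huh7 cells stably transfected with a Rab9 promoter–luciferase construct, following 24 h compound exposure at 37 °C and 10 min reagent incubation at ambient temperature.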
# * hit, by the source's call; ? = inconclusive; . = not tested or not shown; [ ] = remark or other dose. The call rests on the fitted dose curve; in most records, active means well fitted curve in the direction sought with a large enough effect; inconclusive means small, poorly fitted or top-dose-only effect, or another doubt; inactive means no such curve, though single readings can be large; an effect the other way counts as inactive or inconclusive. Potency means the concentration at half of the fitted maximal effect.
SMILES,FLuc modulator,ELG1 genotoxic,p53 reactivator,SMN2 splice enh,NPC1 promoter act,Rab9 promoter act
COCCc1nc2ccc(C(=O)N3CCCCC3COC)cc2o1 (stereo not given),-3%,4%,8%,.,0%,-4%
Cc1ccc(C(=O)Nc2ccc(Cl)cn2)cc1,1.3µM*,2.3µM*,30%,7.9µM*,9%,?
O=C(OCC(=O)c1ccc[nH]1)c1ccccc1,17µM*,?,16%,-30%,8%,?
CCC(=O)NCCc1nc2cc(NC(=O)Nc3ccccc3)ccc2n1C,5.4µM*,?,?,.,1.1µM*,1.6µM*
COc1ccc(OCC(=O)Nc2cccc(C(=O)Nc3ccccc3C(=O)O)c2)cc1,24µM*,0%,-1%,13%,1%,-2%
CNC/C(Cl)=N/S(=O)(=O)c1ccc(C)cc1,.,.,.,-10%[9.22 µM],.,.
C[N+](C)(C)c1ccc([C@H](N)C(=O)O)cc1,.,.,.,-4%[9.22 µM],.,.
Cc1ccc(NC(=O)c2ccc(NC(=O)c3ccccc3)cc2)cc1C,27µM*,?,?,.,?,?
O=C(c1cnn(C(=O)c2ccccc2)c1)c1ccccc1O,-20%,-3%,6%,6%,1%,3%
CCOc1ccc(Nc2nc(N)c3ccccc3n2)cc1,0.43µM*,0.58µM*,-11%,.,0.89µM*,0.71µM*
O=C(O)c1ccc(N=Nc2c(O)ccc3ncccc23)cc1,1.7µM*,-4%,-8%,.,-20%,-30%
Cc1ccc(CNC(=O)COCc2cc(-c3ccc4c(c3)OCO4)on2)cc1,-14%,.,.,.,.,.
O=C(CC(=O)c1ccccc1)Nc1ccc(Cl)cc1,15µM*,13%,?,.,?,?
Cc1nnc(SCC(=O)Nc2cc(S(C)(=O)=O)ccc2Cl)n1Cc1ccccc1,1%,-3%,8%,.,3%,1%
CC(=O)Oc1ccc2c(c1)CCC1C2CC[C@@]2(C)C1CC(OC(C)=O)C2OC(C)=O (stereo not given in full),.,.,.,-12%,.,.
COC(=O)N1CCC2(CCCN(C(c3ccccc3)c3ccccc3)C2)CC1,.,.,.,-20%,.,.
COc1ccc(S(=O)(=O)NC(C)C(=O)NCc2ccccn2)cc1OC (stereo not given),0%,1%,9%,.,-1%,-3%
N/C(=N\OC(=O)Cc1cccc2ccccc12)c1ccccn1,?,?,-24%,4%,25%,23%
CCc1ccc(N(C(=O)CCC(=O)Nc2cc(C)on2)C(C(=O)NC(C)(C)C)c2ccc(OC)cc2)cc1 (stereo not given),24µM*,-7%,-6%,.,2%,-2%
N#C/C(=C\c1ccncc1)c1nc2ccccc2o1,-17%,3%,3%,.,0%,11%
CC(Oc1ccccc1)C(=O)Nc1nc2ccc(S(N)(=O)=O)cc2s1 (stereo not given),-13%,.,.,.,.,.
COCCn1c(C)cc(C(=O)COC(=O)c2ccc3c(c2)NC(=O)CS3)c1C,13µM*,1%,19%,7%,0%,1%
O/N=C/c1ccn(-c2ccc(Br)cc2)c1,24µM*,-1%,12%,10%,25%,14%
COc1ccccc1/C=C1\S/C(=N/NC(=O)c2cccc(Br)c2)NC1=O,9.5µM*,-13%,?,-18%,-1%,-3%
COc1cccc(C(=O)/C=C/Nc2ccc(S(=O)(=O)Nc3onc(C)c3C)cc2)c1,15µM*,13%,?,14%,0%,12%
SMILES,FLuc modulator,ELG1 genotoxic,p53 reactivator,SMN2 splice enh,NPC1 promoter act,Rab9 promoter act
O=c1oc2cc(OCc3ccc(C(F)(F)F)cc3)ccc2cc1-c1ccccn1,0%,-3%,18%,-4%,-4%,-3%
O=C(Nc1ccc(Cl)cn1)c1cccc(OCc2ccccc2)c1,?,6%,?,.,0%,26%
Cc1ccc(OCC(=O)N2CCc3ccccc32)cc1,2.7µM*,16µM*,?,14µM*,2.8µM*,3.5µM*
Cc1noc(NS(=O)(=O)c2ccc(N/C=C\C(=O)c3ccc4c(c3)OCO4)cc2)c1C,9.5µM*,9%,13%,-11%,-1%,-1%
COc1ccccc1C(=O)OCC(=O)NC(C)CCc1ccccc1 (stereo not given),-2%,1%,-2%,.,-5%,2%[1.84 µM]
CS(=O)(=O)N1CCN(c2ccc(NC(=O)c3ccccc3)cc2)CC1,?,?,5%,10µM*,3.5µM*,1.8µM*
